The source of these data is PubChem BioAssay.

Unmarked numbers belong to inactive results.

The assay can be described thus: plasmodial surface anion channel blockers, osmotic lysis – cell-based, P. falciparum Indochina, OD700, 18 h, primary screen (AID 1157). Particulars: P. falciparum Indochina infected erythrocytes, osmotic lysis OD700, 18 h; higher = more signal, called active from +8 up or from −8 down.
Turning to `COc1ccc([Si](C)(C)[C@@H]2[C@@H](CCO)O[C@]3(C(=O)N(Cc4ccc(NC(C)=O)cc4)c4ccccc43)[C@H]2C)cc1`, the z-score was 0.0087.

Turning to `CCCCC(=C=CC[C@H](O)c1ccccc1OCCO)C[C@H](O)COCc1ccccc1`, the z-score was 0.921.

As for `COC(=O)[C@H]1COC(c2ccc(OCCCO)cc2)=N1`, the z-score is 0.642.

Turning to `CC(C)C[C@@H]1NC(=O)[C@H]2C[C@@H](C(=O)NCCCCCCN(C)C)[C@@H](c3cccc(OCCO)c3)N2C1=O`, the z-score was 0.154.

For `O=C1O[C@@H](c2ccccc2)[C@@H](c2ccccc2)N2[C@@H](c3ccccc3OCCO)[C@]3(C(=O)Nc4ccc(C#CCCO)cc43)[C@@H](C(=O)O)[C@H]12`, the z-score was -2.06.

`CC(C)NC(=O)[C@@]1(C)c2ccccc2C(=O)N(Cc2cc(F)cc(C(F)(F)F)c2)[C@H]1c1ccc(CO)cc1`: the z-score was 0.0608.

`O=C1O[C@@H](c2ccccc2)[C@@H](c2ccccc2)N2[C@@H](c3ccc(OCCO)cc3)[C@]3(C(=O)Nc4ccccc43)[C@@H](C(=O)N3CCN(c4ncccn4)CC3)[C@H]12`: the z-score is 1.28.

As for `CCc1cc2c(nc1CC)CCN(CCC(C)=NOC[C@@H](O)[C@H]1O[C@@H]3OC(C)(C)O[C@@H]3[C@H]1O)C2`, the z-score is 0.0977.

Take `C=CC[C@@H]1C=C[C@H](ON=C(C)CCN2CCc3nc(CC)c(CC)cc3C2)[C@@H](CO)O1`: the z-score was 0.294.

With `CN(C)CCCNC(=O)[C@@H]1c2ccccc2C(=O)N(Cc2cc(F)cc(C(F)(F)F)c2)[C@H]1c1ccc(CO)cc1`, the z-score was 0.745.
